# Measurements taken from PubChem BioAssay (NCATS).
# Inconclusive results are not listed. The source made the active and inactive calls. Calls follow the shape of the dose curve; as a rule, active = well fitted inhibition curve with a large enough effect; inconclusive = small, poorly fitted or top-dose-only effect; inactive = no such curve, though single readings can be large or run the other way.
# Test system: Zika virus NS2B-NS3 protease (linked construct)
# Experiment: Primary screen NINDS Rhodamine qHTS for Zika virus inhibitors (AID 1347160); also: nearly all actives have a fitted effect of over 55% in size
# Settings: purified NS2B-NS3 protease, Rhodamine110 substrate fluorescence; series mostly up to 112 µM
# Excerpt: Avindra Nath, Ph.D., National Institute of Neurological Disorders and Stroke (NINDS), Bethesda, MD
# Radhakrishnan Padmanabhan, Ph.D., Georgetown University (GU), Washington D.C.
# Zika Virus causes congenital defects, including microcephaly and is associated with Guillain-Barre syndrome, eningoencephalitis and myelitis in infected adult. […] Using a target-based approach, we hope to establish a screening paradigm to uncover novel, cell-active NS2B-NS3 protease (Zika Virus) specific inhibitors from NCATS' collection of small molecules using qHTS.
# Four assay panel was created to identify potential Zika Virus inhibitors. Namely, (1) GU unlinked NS2B-NS3 AMC tagged protease qHTS, (2) GU unlinked NS2B-NS3 Rhodamine tagged protease qHTS, (3) NINDS linked NS2B-NS3 AMC tagged protease qHTS, (4) NINDS linked NS2B-NS3 Rhodamine tagged protease qHTS. Active compounds were re-acquired and re-screened to confirm inhibition. Inhibitors were further screened against various confirmatory and counterscreens in dose response format.
# Early Translation Branch (ETB)
# National Center for Advancing Translational Sciences (NCATS), Rockville, MD
# National Institute of Health (NIH), Bethesda, Maryland
# For the linked assay, Nath lab (NINDS) provided the purified linked NS2B-NS3 protease which is consists of hydrophilic domain of NS2B linked to the NS3 protease domain by a flexible (-[…]-) linker. Control compound aprotinin is obtained from Thermo Scientific (#78432; Waltham, Massachusetts). Rhodamine110 substrate ([N-Cbz]-Nle-Lys-Arg-Arg-Rhod110-Arg-Arg-Lys-Nle-[N-Cbz]) was purchased from either Genscript or Bachem.
# 1536-well Protease (Rhodamine110 Substrate) Assay:
# Briefly, 3 microL of enzyme (25 nM final concentration), in assay buffer (10 mM Tris-HCl pH 8.0 with 0.01% Tween 20) were dispensed into a 1,536-well solid-bottom black plate (Greiner Bio One, Monroe, NC). Twenty-three nL of compounds (final concentration range 7.28 nM to 114 microM) or control Aprotinin (final concentration range 3.47 nM to 114 microM) were transferred via Wako Pin-tool (Wako Automation, Richmond, VA). Samples were incubated (room temperature, protected from light) for 15 minutes followed by a 1 microL Rhodamine110 substrate addition (1.5 microM final concentration). Plates were then immediately read on a ViewLux High-throughput CCD imager (PerkinElmer, Waltham, MA) equipped with FITC fluorescence optics (480(20) nm excitation, 540(25) nm emission), then incubated (room temperature, protected from light) for 15 minutes (~15% conversion). The change in fluorescence intensity over the 15-minute reaction period was normalized against no-inhibitor and no-enzyme controls and the resulting percent inhibition data were fitted to a 4-parameter Hill equation. Aprotinin was used as intraplate control.
# Potency is read from the fitted curve at half-maximal effect.
row,Compound,Potency
1,C[C@]12CC(O)C3[C@@H](CCC4C[C@@H](O)CC[C@@]43CO)[C@@]1(O)CC[C@@H]2C1=CC(=O)OC1 (stereo not given in full),44 µM (active)
2,C/C=C1/CN2C3CC1C1=CCC(=O)N4c5ccccc5[C@@]3(C[C@@H]2C2=C[C@H]3C5CC6N(CC[C@@]67c6ccccc6N(C2=O)[C@@H]37)C/C5=C/C)[C@H]14 (stereo not given in full),31.1 µM (active)
3,CC[C@@H]1CN2CCC3(Nc4cccc(OC)c4C3=O)[C@@H]2C[C@@H]1/C(=C\OC)C(=O)OC (stereo not given in full),inactive
4,CO[C@@]12c3c(C)cc(O)c4c(=O)occ(c34)C(=O)[C@@H]1[C@]13COC(=O)c4c(O)cc(C)c(c41)C(=O)[C@H]2[C@@H]3OC(C)=O,3.11 µM (active)
5,CC[C@@H]1CN2CCc3c([nH]c4cccc(OC)c34)[C@@H]2C[C@@H]1/C(=C\OC)C(=O)OC,inactive
6,COC1=C(C2=C(OC)C(=O)c3cc4c(c(O)c3C2=O)C(=O)O[C@H](C)C4)C(=O)c2c(cc3c(c2O)C(=O)O[C@H](C)C3)C1=O,3.3 µM (active)
7,C/C(=C\[C@H](C)C(=O)C[C@H](O)CC1CC(=O)NC(=O)C1)[C@@H]1OC(=O)/C=C/CC/C=C/C=C/[C@@H]1C,44 µM (active)
8,C=C[C@H]1CN2CCc3c([nH]c4cccc(OC)c34)[C@@H]2C[C@@H]1/C(=C\OC)C(=O)OC,inactive
9,CC[C@H]1CN2CCc3c([nH]c4cccc(OC)c34)[C@@H]2C[C@@H]1/C(=C\OC)C(=O)OC,24.7 µM (active)
10,C=C(C)[C@H]1C(=O)c2c3c(cc4c5c(n1c24)[C@@]1(C)[C@@H](CC[C@H]2[C@](C)(/C=C/C=C(\C)C(=O)O)[C@@H](O)CC[C@@]21C)C5)C1=CC(C)(C)OC(C)(C)[C@H]1[C@@H]3O,2.2 µM (active)
11,CC(C)CC1C(=O)O[C@H](C(C)C)C(=O)N(C)C(CC(C)C)C(=O)O[C@@H](C(C)C)C(=O)N(C)C(CC(C)C)C(=O)O[C@H](C(C)C)C(=O)N(C)C(CC(C)C)C(=O)O[C@@H](C(C)C)C(=O)N1C (stereo not given in full),4.4 µM (active)
12,CO[C@H]1C[C@H](O[C@H]2[C@@H](O)C[C@H](O[C@H]3CC[C@]4(C=O)[C@H]5CC[C@]6(C)C(C7=CC(=O)OC7)CC[C@]6(O)[C@@H]5CC[C@]4(O)C3)O[C@@H]2C)O[C@H](C)[C@H]1O[C@H]1C[C@@H](OC)[C@@H](O[C@@H]2O[C@H](CO)[C@@H](O)[C@H](O)[C@H]2O)[C@@H](C)O1 (stereo not given in full),44 µM (active)
13,C/C=C/[C@@H]1[C@H]2C[C@@H](C)CC[C@@H]2C(C)=C[C@H]1C(=O)c1c(O)c(-c2ccc(O)cc2)c[nH]c1=O,22 µM (active)
14,CCCCC1CC[C@H]2CCCC(CCC)N12 (stereo not given in full),inactive
15,C/C=C1/CN2CC[C@]34C(=C(C(=O)OC)[C@H]1C[C@H]23)Nc1ccccc14,inactive
